# High-throughput results from PubChem BioAssay.
# Rows were chosen to be rich in hits. Some 6.6% of all compounds tested hit in one or more screens of this group.
# TGFb SMAD3 inh: TGF-b pathway inhibition | 410,000 tested, 1.2% active | Potency, µM (titrated, usually from 46.1 µM), without a hit: at the highest dose activity, negative = inhibition, most hits filed as inhibitors | HepG2 CAGA-GFP TGF-b/SMAD3 reporter, GFP fluorescence, 18 h; TGF-beta stimulated, 500 pg/mL final; further: on the % scale 0 is the no-effect control and ±100 the full control effect; nearly all actives have a fitted effect of over 65% in size
#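 Cell-based qHTS in HEPG2 carrying a CAGA-GFP Smad reporter; compounds added before 500 pg/mL final TGF-beta, 18 h incubation at 37 degrees C, GFP fluorescence quantified per cell by imaging cytometry.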
# HT1080 IDH1KD tx: toxicity to HT-1080 IDH1 knockdown cells (counter line). HT-1080 IDH1 knockdown viability, ATP luminescence, 48 h. Potency, µM (doses to about 46.1 µM), for the others: at the top dose activity, negative = toxicity, actives largely listed as cytotoxic. 360,000 tested, 2% active. AID 686971;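 further: 0% = DMSO wells and -100% = cell-free medium wells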
#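 After a 2 h attachment period, IDH1KD HT-1080 cells took pin-transferred compound for 48 h at 37 °C; ATP-based luminescence after 10 min room-temperature reagent incubation reported viability.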
# KB-3-1 tox: KB-3-1 parental cell cytotoxicity | KB-3-1 viability, CellTiter-Glo ATP luminescence, 72 h | Potency, µM (series often up to 46.1 µM), usual class: cytotoxic | 400,000 tested, 1.4% active | AID 1347075; further: on the % scale 0 is the no-effect control and ±100 the full control effect; nearly all actives have a fitted effect of over 60% in size
#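 Cytotoxicity measured as CellTiter-Glo luminescence after 72 h at 37 C. Compound titrations were pinned onto drug-naive KB-3-1 parental adenocarcinoma cells grown in DMEM with 10% FBS, and normalized data fitted to concentration-response curves.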
# HT1080-NT tox: kills 2HG-producing HT-1080-NT fibrosarcoma cells | HT-1080-NT fibrosarcoma viability, CellTiter-Glo ATP luminescence, 48 h | Potency, µM (top dose mostly 46.1 µM), inactives show at the highest dose activity, negative = less viability, usual class: cytotoxic | 360,000 tested, 1.6% active | AID 686970;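 further: NT is the 2HG producing partner of a matched IDH1 knockdown line; 0% = DMSO-treated cells and -100% = media-only wells without cells; nearly all actives have a fitted effect of over 55% in size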
#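 Toxicity toward the 2HG-producing NT line was scored as %Activity, normalised to DMSO and no-cell wells, from CellTiter-Glo luminescence after 48 hours' treatment.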
# HepG2 viability: HepG2 cytotoxicity, counter-screen for TGF-b inhibitors; HepG2 CAGA-GFP viability, ATP luminescence, 18 h; Potency, µM (titrated, usually from 46.1 µM), inactives show at the highest dose activity change, negative = cytotoxicity, actives largely listed as cytotoxic; 410,000 tested, 0.76% active
#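 CellTiter-Glo luminescence gave cytotoxicity after 18 hours at 37 degrees C. The cells were HepG2 CAGA-GFP in 1% FBS DMEM, stimulated with 500 pg/mL TGF-beta after compound addition. %Activity was normalised to no-cell wells (complete cell-killing) and DMSO (no toxicity), and curves were fitted and classified.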
# KB-V1 cytotox: kills drug-selected multidrug resistant KB-V1 cells; Potency, µM (top dose mostly 46.1 µM), usual class: cytotoxic; AID 1347076; 400,000 tested, 3.4% active; KB-V1 MDR cells viability, CellTiter-Glo, 72 h; further: on the % scale 0 is the no-effect control and ±100 the full control effect; nearly all actives have a fitted effect of over 60% in size
#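 Readout: CellTiter-Glo luminescence, 10 min after addition. Cells: KB-V1 MDR subline, 72 h at 37 degrees C with compound. Analysis: corrected, normalized data fitted to concentration-effect curves.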
# The depositor's hits bear a star; i = inactive; u = inconclusive; x = not tested or not shown; ! = not active in a repeat. The call rests on the fitted dose curve; in most records, active means well fitted curve in the direction sought with a large enough effect; inconclusive means small, poorly fitted or top-dose-only effect, or another doubt; inactive means no such curve, though single readings can be large; an effect the other way counts as inactive or inconclusive. Potency means the concentration at half of the fitted maximal effect.
SMILES,TGFb SMAD3 inh,HT1080 IDH1KD tx,KB-3-1 tox,HT1080-NT tox,HepG2 viability,KB-V1 cytotox
Cc1sc(-c2cc3c([nH]c2=O)CC(c2ccccc2)CC3=O)nc1-c1ccc(Cl)cc1 (centres undefined),-21%,x,1µM*,x,-16%,0.82µM*
CCCCn1c(SCC(=O)Nc2ccc3c(c2)OCCO3)nnc1C(CC)N(C)C (centres undefined),-5%,10%,i,10%,-29%,i
CC(Nc1nc(-c2ccc(F)cc2)cs1)c1nc2cc(C(F)(F)F)ccc2n1CCOCCO (centres undefined),-15%,3%,u,10%,-18%,i
O=C(CSc1n[nH]c(-c2ccccc2Cl)n1)N1CCN(c2ccccc2)CC1,-37%,x,i,x,-7%,i
O=C(COc1ccc(Cl)cc1)Nc1ncc([N+](=O)[O-])s1,u,u,u,u,-30%,13µM*
COc1ccc(C(=O)CCS(=O)(=O)c2ccc(C)cc2)cc1,u,u,i,8%,7.1µM*,i
COc1cc(-c2nc3cnccn3c2Nc2ccc(C(C)C)cc2)ccc1O,11µM*,u,i,u,11µM*!,i
O=C(NC(=S)NCc1ccccc1)c1ccccc1,u,4%,i,1%,-16%,i
O=C(CCCl)Nc1nnc(SCC(=O)NC2CCCC2)s1,u,29µM*,i,15µM*,-154%,i
CC(C)c1ccc(NC(=O)c2snc3ccc(Cl)cc23)cc1,u,u,0.052µM*,-24%,-35%,u
Cc1nc2ncccn2c1-c1csc(Nc2ccc(O)cc2)n1,-10%,u,15µM*,-6%,-14%,i
O=C(CC1Sc2ccccc2NC1=O)Nc1cccc(C(F)(F)F)c1 (centres undefined),-6%,x,i,x,-19%,u
CCCCOc1cc(C)nc(NCc2ccccc2)n1,-29%,u,10µM*,u,-29%,u
COc1ccc(COCC(O)CN2CCC(CN3C(=O)c4cccc5cccc(c45)C3=O)CC2)cc1OC (centres undefined),-21%,u,i,u,-2%,u
COc1ccc(S(=O)(=O)N2CC=C(C(=O)Nc3ccc(NC(C)=O)cc3)CC2)cc1,14%,6%,i,-5%,-22%,i
Cc1ccc(C(=O)c2coc3c2C(=O)C(=O)c2ccccc2-3)cc1,u,u,i,u,11µM*,u
COc1ccc2[nH]c(CN3CCC(CO)(CCOc4ccccc4)CC3)c(C)c2c1,u,23µM*,i,15µM*,-11%,u
CCCCCCCCN1C(=O)[C@H](CC(=O)NCCCN2CCCC2=O)C[C@@]2(C(=O)OC)CC(C)(C)CC=C12,x,u,i,u,x,i
CN(C(=O)c1ccco1)c1nc(CC(=O)Nc2ccccc2)cs1,0%,-8%,i,0%,-33%,i
N#Cc1c(NC(=O)c2ccccc2)sc2c1CCC2,0%,u,16µM*,u,-22%,4.6µM*
CC(CNc1nc2ccccc2c2nc(-c3ccccc3)nn12)c1ccccc1 (centres undefined),2%,x,i,x,-6%,i
CCOC(=O)c1cnc(SCc2cccc3ccccc23)nc1N,-2%,u,u,-8%,-22%,18µM*
COc1cc(C(=O)N2CCN(c3ccccn3)CC2)cc(OC)c1OC,13%,1%,i,7%,3%,i
COc1cc(NC(=O)c2ccc(Cl)cc2Cl)ccc1-c1cc2ccccc2oc1=O,13µM*,u,u,u,11µM*,i
COCC(=O)OCC(=O)c1cc(C)n(-c2ccc(Br)cc2)c1C,0%,12%,i,5%,3%,i
SMILES,TGFb SMAD3 inh,HT1080 IDH1KD tx,KB-3-1 tox,HT1080-NT tox,HepG2 viability,KB-V1 cytotox
CC(C)(O)C#Cc1ccc(C(=O)Nc2ccc3c(c2)OCO3)s1,0%,7.3µM*,i,u,-3%,i
COc1ccc(C(=O)N2CCN(C(=O)c3cc(OC)c(OC)c(OC)c3)CC2)cc1,1%,8%,i,9%,-2%,i
CCOC(=O)C(C(=O)OCC)C1N=C(N)N=C2Oc3ccccc3N21 (centres undefined),u,10µM*,i,u,-40%,i
CCOc1cc(C(=O)OCC(=O)Nc2cccc(S(=O)(=O)NC3=NCCCCC3)c2)cc(OCC)c1OCC,-19%,0%,i,-2%,-27%,8.2µM*
CC(C)N1C(=O)c2ccccc2NC(=O)C1C(=O)NCc1cccc(C(F)(F)F)c1 (centres undefined),x,23%,i,22%,x,i
COc1ccccc1CCNC(=O)c1c(N)[nH]c(C(=O)c2ccccc2)c1-c1ccc(Br)cc1,x,5%,u,23%,x,15µM*
CC(NC(=O)Nc1nnc(C(F)(F)F)s1)(C(F)(F)F)C(F)(F)F,u,3.3µM*,13µM*,7.3µM*,-43%,i
CCOc1ccc2[nH]c(=O)c(CN(Cc3ccco3)C(=O)c3ccc(Br)cc3)cc2c1,-13%,-9%,u,-13%,-24%,23µM*
Cc1ccc(-n2nc(C)c3c(C(=O)Nc4ccc(C)cc4Cl)cc(C)nc32)cc1,-1%,x,i,x,-15%,i
CC12CCC(O)CC1=CCC1C2CCC2(C)C3=NN=CC3CC12 (centres undefined),0%,33µM*,u,u,7%,u
Cc1cc2nc(CCN(C(=S)NCC(C)C)C3CCCC3)[nH]c2cc1C,-10%,u,i,u,-34%,16µM*
Cc1ccc(S(=O)(=O)N2CCN(c3nc(-n4ccnc4)nc4ccccc34)CC2)cc1,x,19%,x,14%,x,x
Cc1ccc(NC(=O)N2CCN(C(=O)c3nsc4ccccc34)CC2)cc1C,-1%,x,i,x,-18%,i
O=c1cnn([C@@H]2O[C@H](CO)[C@@H](O)[C@H]2O)c(=O)[nH]1,4%,u,u,-18%,1%,4.1µM*
CN(C)S(=O)(=O)c1ccc2nc(NC(=O)c3cccnc3)sc2c1,-4%,7%,i,7%,-2%,i
